Data reported in PubChem BioAssay AID720621 (The Scripps Research Institute Molecular Screening Center, 2013).
Some of the results follow. Unmarked numbers belong to inactive results.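 The calls were made as follows: active = inhibition above the mean of test compounds lying between the control limits plus 3 SD of those (cut at about 14% in these data); inactive = the rest.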

Target: Fibrinogen beta chain (Homo sapiens) (UniProt P02675)
Experiment: DD(E) binders in alternate-peptide displacement assay, confirmation, counter-screen for fibrin DD(E)-Tn6 binding project, biochemical, fluorescence polarization, human fibrin (AID 720621);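 also: 0% = median of compound wells and 100% = wells with Aha-Tn7 blocking peptide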
Conditions: TRITC-Tn6 fluorescence polarization displacement, at 8.3 µM, active compounds read high

Fibrinogen beta chain (Homo sapiens), sequence (P02675 whole entry, looked up): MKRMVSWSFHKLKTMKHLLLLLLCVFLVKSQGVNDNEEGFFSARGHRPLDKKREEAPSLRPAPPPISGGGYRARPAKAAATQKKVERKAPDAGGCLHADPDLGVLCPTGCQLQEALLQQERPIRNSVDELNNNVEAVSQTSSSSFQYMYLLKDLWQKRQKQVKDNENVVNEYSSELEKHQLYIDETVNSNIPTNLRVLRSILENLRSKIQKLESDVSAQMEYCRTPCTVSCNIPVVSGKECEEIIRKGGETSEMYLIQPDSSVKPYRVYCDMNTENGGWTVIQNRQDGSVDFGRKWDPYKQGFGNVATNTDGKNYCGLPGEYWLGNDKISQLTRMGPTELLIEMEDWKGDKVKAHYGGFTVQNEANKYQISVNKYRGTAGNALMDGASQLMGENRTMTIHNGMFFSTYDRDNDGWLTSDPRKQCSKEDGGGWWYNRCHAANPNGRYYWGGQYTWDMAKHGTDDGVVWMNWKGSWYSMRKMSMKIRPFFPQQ

| Structure (SMILES) | inhibition [%] |
| --- | --- |
| COc1ccc2c(c1O)-c1cccc3c1[C@@H](C2)N(C)CC3 | -6.45 |
| Cc1cc(N2CCNC[C@@H]2C)ccc1N1CC[C@H](O)C1 | 2.02 |
